# In paper PMC8384837, “Expanding the binding specificity for RNA recognition by a PUF domain”:
# How the values were obtained:
# Assay in all cases: yeast three-hybrid, YBZ-1, SC-Leu-His + 0.5 mM 3-AT, 4 days
# Conditions in all cases: tags: N-Gal4 AD-HA kept; label: inside an RPR1-promoter hybrid RNA with tandem MS2 sites; ssRNA
# PUM1 PUF domain R1-KKD = PUM1 PUF domain R1-KKD (Homo sapiens, UniProt Q14671 828-1176, S863K;R864K;Q867D)
# Method in brief: (§1)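 A centromeric plasmid in strain YBZ-1 co-expressed Pumilio-1 PUF domain libraries, randomized at the three base-contacting residues of each repeat, with matching RNA elements; the strain carries a LexA–MS2 coat fusion and a HIS3 reporter. After four days on SC-Leu (input) or SC-Leu-His + 0.5 mM 3-AT (selection), the repeat regions were PCR-amplified and Illumina-sequenced. The interaction score is the log change in variant frequency from input to selection, using log2 and a pseudocount of 1 where absent.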
# PUM1 PUF domain R1-GWK = PUM1 PUF domain R1-GWK (Homo sapiens, UniProt Q14671 828-1176, S863G;R864W;Q867K)
# Method in brief: as §1
# PUM1 PUF domain R7-ERR = PUM1 PUF domain R7-ERR (Homo sapiens, UniProt Q14671 828-1176, S1079E;N1080R;E1083R)
# Method in brief: as §1
# PUM1 PUF domain R4-SPQ = PUM1 PUF domain R4-SPQ (Homo sapiens, UniProt Q14671 828-1176, N971S;H972P)
# Method in brief: as §1
# PUM1 PUF domain R6-VFL = biological target: T1, PUM1 PUF domain R6-VFL (Homo sapiens, UniProt Q14671 828-1176, N1043V;Y1044F;Q1047L)
# T1 sequence: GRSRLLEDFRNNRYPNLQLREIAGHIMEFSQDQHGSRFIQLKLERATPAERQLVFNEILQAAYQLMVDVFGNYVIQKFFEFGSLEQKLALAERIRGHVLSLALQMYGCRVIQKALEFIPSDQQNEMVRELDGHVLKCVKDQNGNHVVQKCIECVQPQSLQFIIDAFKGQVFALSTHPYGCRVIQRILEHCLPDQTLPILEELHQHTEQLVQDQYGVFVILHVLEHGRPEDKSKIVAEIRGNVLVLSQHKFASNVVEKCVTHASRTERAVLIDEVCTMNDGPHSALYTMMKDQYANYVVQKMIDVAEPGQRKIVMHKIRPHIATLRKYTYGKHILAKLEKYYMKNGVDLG
# Method in brief: as §1
# PUM1 PUF domain R5-PHQ = PUM1 PUF domain R5-PHQ (Homo sapiens, UniProt Q14671 828-1176, C1007P;R1008H)
# Method in brief: as §1
# PUM1 PUF domain R5-NVR = PUM1 PUF domain R5-NVR (Homo sapiens, UniProt Q14671 828-1176, C1007N;R1008V;Q1011R)
# Method in brief: as §1
# PUM1 PUF domain R4-NCG = PUM1 PUF domain R4-NCG (Homo sapiens, UniProt Q14671 828-1176, H972C;Q975G)
# Method in brief: as §1
# PUM1 PUF domain R2-AWS = PUM1 PUF domain R2-AWS (Homo sapiens, UniProt Q14671 828-1176, N899A;Y900W;Q903S)
# Method in brief: as §1
# PUM1 PUF domain R8-IYW = PUM1 PUF domain R8-IYW (Homo sapiens, UniProt Q14671 828-1176, N1122I;Q1126W)
# Method in brief: as §1
sequence,measurement,setting,value
GGCUAGAACUAGUGGAUCCCCCGGCGCCCGGCGGCUCGAGCCCGGGUAAGUGUAAAUUGUCUGCAUGCCGCCGGGCGCCAUGCCUGCAGGUCGACUCUAGAAAACAUG,binding signal,PUM1 PUF domain R1-KKD,3.36 log2 enrichment (interaction score)
same,binding signal,PUM1 PUF domain R1-GWK,3.01 log2 enrichment (interaction score)
GGCUAGAACUAGUGGAUCCCCCGGCGCCCGGCGGCUCGAGCCCGGGUAAGUGUAAAUCGUCUGCAUGCCGCCGGGCGCCAUGCCUGCAGGUCGACUCUAGAAAACAUG,binding signal,PUM1 PUF domain R1-GWK,3.6 log2 enrichment (interaction score)
GGCUAGAACUAGUGGAUCCCCCGGCGCCCGGCGGCUCGAGCCCGGGUAAGUCUAAAUAGUCUGCAUGCCGCCGGGCGCCAUGCCUGCAGGUCGACUCUAGAAAACAUG,binding signal,PUM1 PUF domain R7-ERR,1.25 log2 enrichment (interaction score)
GGCUAGAACUAGUGGAUCCCCCGGCGCCCGGCGGCUCGAGCCCGGGUAAGUUUAAAUAGUCUGCAUGCCGCCGGGCGCCAUGCCUGCAGGUCGACUCUAGAAAACAUG,binding signal,PUM1 PUF domain R7-ERR,3.08 log2 enrichment (interaction score)
GGCUAGAACUAGUGGAUCCCCCGGCGCCCGGCGGCUCGAGCCCGGGUAAGUGUAAAUAGUCUGCAUGCCGCCGGGCGCCAUGCCUGCAGGUCGACUCUAGAAAACAUG,binding signal,PUM1 PUF domain R4-SPQ,3.02 log2 enrichment (interaction score)
same,binding signal,PUM1 PUF domain R6-VFL,1.07 log2 enrichment (interaction score)
same,binding signal,PUM1 PUF domain R5-PHQ,3.63 log2 enrichment (interaction score)
GGCUAGAACUAGUGGAUCCCCCGGCGCCCGGCGGCUCGAGCCCGGGUAAGUGUCAAUAGUCUGCAUGCCGCCGGGCGCCAUGCCUGCAGGUCGACUCUAGAAAACAUG,binding signal,PUM1 PUF domain R5-NVR,2.77 log2 enrichment (interaction score)
GGCUAGAACUAGUGGAUCCCCCGGCGCCCGGCGGCUCGAGCCCGGGUAAGUGUUAAUAGUCUGCAUGCCGCCGGGCGCCAUGCCUGCAGGUCGACUCUAGAAAACAUG,binding signal,PUM1 PUF domain R5-NVR,4.09 log2 enrichment (interaction score)
GGCUAGAACUAGUGGAUCCCCCGGCGCCCGGCGGCUCGAGCCCGGGUAAGUGUAUAUAGUCUGCAUGCCGCCGGGCGCCAUGCCUGCAGGUCGACUCUAGAAAACAUG,binding signal,PUM1 PUF domain R4-NCG,3.59 log2 enrichment (interaction score)
GGCUAGAACUAGUGGAUCCCCCGGCGCCCGGCGGCUCGAGCCCGGGUAAGUGUAAAAAGUCUGCAUGCCGCCGGGCGCCAUGCCUGCAGGUCGACUCUAGAAAACAUG,binding signal,PUM1 PUF domain R2-AWS,4.37 log2 enrichment (interaction score)
GGCUAGAACUAGUGGAUCCCCCGGCGCCCGGCGGCUCGAGCCCGGGUAAGUGAAAAUAGUCUGCAUGCCGCCGGGCGCCAUGCCUGCAGGUCGACUCUAGAAAACAUG,binding signal,PUM1 PUF domain R6-VFL,7.04 log2 enrichment (interaction score)
GGCUAGAACUAGUGGAUCCCCCGGCGCCCGGCGGCUCGAGCCCGGGUAAGCGUAAAUAGUCUGCAUGCCGCCGGGCGCCAUGCCUGCAGGUCGACUCUAGAAAACAUG,binding signal,PUM1 PUF domain R8-IYW,2.87 log2 enrichment (interaction score)
